# Sampled rows, rich in hits. Any-hit rate of the full collection: about 3.8%.
# TSHR agonist = agonists of human thyroid stimulating hormone receptor; HEK293-CNG-TSHR cells (CNG channel as cAMP sensor), membrane potential dye, cAMP; 0.48% of 73,000 active; Potency, µM (titrated, usually from 57.1 µM), for the others: at the top dose activation, usual class: activators; P16473; active = well fitted activation curve with a large enough effect in the main read-out, with a control signal flat, not every such curve was filed as active; inconclusive = small, poorly fitted or top-dose-only effect, or a change in a side signal; inactive = no such curve, though single readings can be large or run the other way; % of control where 0% means no effect;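 note: the control signal comes from parental cells without the receptor; potency is the fitted concentration of half-maximal effect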
# Target sequence (P16473 whole entry, looked up): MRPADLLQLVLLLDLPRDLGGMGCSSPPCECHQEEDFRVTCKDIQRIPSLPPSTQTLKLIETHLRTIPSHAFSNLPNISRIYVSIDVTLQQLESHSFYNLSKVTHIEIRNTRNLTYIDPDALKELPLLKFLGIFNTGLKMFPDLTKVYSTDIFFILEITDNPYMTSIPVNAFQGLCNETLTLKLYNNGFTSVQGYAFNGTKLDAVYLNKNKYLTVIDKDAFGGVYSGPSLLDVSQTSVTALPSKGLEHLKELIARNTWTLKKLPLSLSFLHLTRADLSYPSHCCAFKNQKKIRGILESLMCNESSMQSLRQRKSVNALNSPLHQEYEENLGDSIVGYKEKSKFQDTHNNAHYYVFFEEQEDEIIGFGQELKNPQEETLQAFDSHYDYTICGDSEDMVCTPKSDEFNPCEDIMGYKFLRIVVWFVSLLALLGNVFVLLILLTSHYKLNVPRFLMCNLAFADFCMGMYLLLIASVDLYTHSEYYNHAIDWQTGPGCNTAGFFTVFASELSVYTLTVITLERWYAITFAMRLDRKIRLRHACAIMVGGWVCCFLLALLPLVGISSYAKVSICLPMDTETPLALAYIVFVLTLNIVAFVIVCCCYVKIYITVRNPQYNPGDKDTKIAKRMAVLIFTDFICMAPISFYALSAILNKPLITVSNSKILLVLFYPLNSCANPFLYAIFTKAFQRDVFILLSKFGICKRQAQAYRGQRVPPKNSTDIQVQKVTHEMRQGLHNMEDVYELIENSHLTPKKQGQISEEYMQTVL
#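 cAMP rise detected as CNG-channel membrane depolarization by fluorescent dye (emission 590 nm), 30 min after compound, following 60 min dye loading containing 100 uM RO 20-1724 at room temperature. Cells: TSHR/CNG HEK 293, with parental CNG HEK 293 as control.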
# HEK293 cAMP ctrl = counter-screen for TSHR agonists: cAMP increase in parental HEK293; parental HEK293 CNG cAMP sensor, membrane potential fluorescence; Potency, µM (titrated, usually from 57.1 µM), without a hit: top-dose activation, actives largely listed as activators; 2.5% of 73,000 active; AID 938; note: potency is the fitted concentration of half-maximal effect; % of control where 0% means no effect; nearly all actives have a fitted effect of over 55% in size
#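 Counterscreen for endogenous-receptor signalling: CNG-channel HEK 293 cells report cAMP rise by membrane depolarization. After 60 min dye equilibration with 100 uM RO 20-1724, compounds incubated 30 min before bottom-read fluorescence at 590 nm.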
# Ub-GFP proteasome = inhibits proteasome, raising ubiquitin-GFP reporter fluorescence; 67,000 tested, under 10 active; AID 526; Potency, µM (series often up to 45.9 µM), for inactives: top-dose activation (GFP accumulation), usual class: activators; Ubiquitin-GFP reporter cells, proteasome inhibition, GFP fluorescence; response scale: untreated = 0%, 10 µM MG-132 = 100%; active = well fitted activation curve with a large enough effect, not every such curve was filed as active; inconclusive = small, poorly fitted or top-dose-only effect, or another doubt; inactive = no such curve, though single readings can be large or run the other way; note: potency is the fitted concentration of half-maximal effect
#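 U2OS cells expressing ubiquitin(G76V)-GFP, seeded overnight in 0.5% FBS medium, then treated 4 hr at 37 C across 46 uM to 2.9 nM. GFP-positive cells counted by laser cytometry (488 ex/515 em); %activity scaled between basal and 10 uM MG-132.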
# ERK AVP inh = vasopressin-driven ERK pathway inhibition. Potency, µM (series often up to 57.5 µM), for the others: at the highest dose activity, negative = inhibition, hits mostly inhibitors. HEK293-V1b, vasopressin-stimulated pERK AlphaScreen. 0.99% of 72,000 active. AID 995; note: potency is the fitted concentration of half-maximal effect; % is set by controls: 0 for no effect and ±100 for the full control effect; nearly all actives have a fitted effect of over 55% in size
#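 V1b-HEK293 cells; cpd 30 min 37C; 25 nM vasopressin 5 min; lyse 10 min; AlphaScreen beads 5 hr RT. Normalized to DMSO basal and 25 nM vasopressin; AC50 by Hill fit.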
# GFP derepression = epigenetic GFP locus derepression in mouse cells. 0.09% of 68,000 active. mouse C127i GFP locus derepression, cytometry, 30 h. Potency, µM (doses to about 46.1 µM), inactives show at the highest dose GFP derepression (activation); note: % of control where 0% means no effect
#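 Murine C127i mammary cells carrying a silenced, stably integrated CMV-driven GFP reporter were treated with compound for 30 hours at 37 C. After PBS washes, GFP-positive cells were counted by laser-scanning microplate cytometry.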
# HBB splice mod = hemoglobin beta splicing modulation | HBB splicing reporter cell assay, activation; EGFP reporter with mutant IVS2-654 intron; response scale: normalised to 500 nM splice-correcting PNA | Potency, µM (titrated, usually from 46.1 µM), without a hit: top-dose activation, most hits filed as activators | 0.06% of 65,000 active; note: potency is the fitted concentration of half-maximal effect; 0% is about no effect
#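 Compounds were applied for 2 days to HeLa EGFP-654 cells, 500/well in Optimem with 2% FCS. The reporter's EGFP is disrupted by mis-splicing of beta-globin intron IVS2-654. Readout: summed well GFP fluorescence from 488 nm laser scanning; reference was 500 nM antisense […] 654 PNA.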
# * = called active by the depositor; u = inconclusive; x = not tested or not shown; [ ] = remark or other dose. Unless noted, calls come from the whole dose curve; as a rule, active = well fitted curve in the direction sought with a large enough effect; inconclusive = small, poorly fitted or top-dose-only effect, or another doubt; inactive = no such curve, though single readings can be large; an effect the other way counts as inactive or inconclusive.
SMILES,TSHR agonist,HEK293 cAMP ctrl,Ub-GFP proteasome,ERK AVP inh,GFP derepression,HBB splice mod
COc1ccc(NC(=O)N2CCCC3(CCN(C(=O)c4cccc(F)c4)CC3)C2)cc1,23.6%,8.2%,-8.4%,2.4%,4.7%[9.22 µM],2.6%
COc1ccc(-n2nnc3c(=O)n(Cc4cccc(C)c4)cnc32)cc1,u,25.1µM*,12.6%,4.9%,0.0%,4.1%[1.84 µM]
CC(=O)Nc1ccc(C2C(C)CCC3C(=O)N4C(CCC(C)[C@@H]4c4ccc(NC(C)=O)cc4)C(=O)N32)cc1 (stereo not given in full),-5.9%[11.4 µM],-2.9%[11.4 µM],x,25.1%[11.5 µM],x,0.3%[9.22 µM]
CCCCCCCCCCCCCCCCCCOC[C@@H](COP(=O)([O-])OCC[N+](C)(C)C)OC,5.5%,3.8%,1.6%,9.8%,-1.1%,2.2%
CC(C)NC(=O)N1CCCC2(CCN(C(=O)c3csnn3)CC2)C1,1.2%,-9.4%,-11.1%,6.1%,0.0%[9.22 µM],3.1%
O=C(COc1ccc2c(c1)CCC2)N1CCc2ccccc21,u,25.1µM*,-1.1%,-8.2%,0.0%,0.0%[57.5 µM]
COc1cccc(Cn2c(=O)c(-c3cccc(F)c3)nc3cncnc32)c1,-2.2%,7.9%,10.0%,u,-0.4%[9.22 µM],1.1%
C[C@@H]1[C@H](C)CC[C@@]2(C(=O)O[C@H]3O[C@@H](CO[C@H]4O[C@@H](CO)[C@@H](O[C@H]5O[C@@H](C)[C@@H](O)[C@@H](O)[C@@H]5O)[C@@H](O)[C@@H]4O)[C@@H](O)[C@@H](O)[C@@H]3O)CC[C@]3(C)C(=CC[C@H]4[C@@]5(C)C[C@@H](O)[C@@H](O)[C@](C)(CO)[C@@H]5CC[C@@]43C)[C@@H]12,x,0.3%[25.6 µM],-9.4%[20.5 µM],-16.9%[25.7 µM],2.4%[20.6 µM],0.6%[20.6 µM]
COC(=O)C1=C(C)NC(C)=C(C(=O)OC)C1c1cn(-c2ccccc2)nc1-c1ccco1,1.58µM*,8.3%,-3.7%,-6.2%,2.5%,-5.7%
COc1cccc(-c2nc(NCc3ccccc3)c3ccccc3n2)c1,u,31.6µM*,-1.4%,u,3.4%[9.22 µM],1.0%
O=C(c1cccc2c1-c1ccccc1/C2=N/O)N1CCCCC1,u,12.6µM*,-20.4%,-9.0%,-0.1%,-1.9%[9.22 µM]
Cc1ccccc1N1C(=O)c2cccc3c(N(C)CCO)ccc(c23)C1=O,-5.8%,4.4%,11.6%,1.2%,-1.8%,20µM*
Cn1cccc1Cc1nnc(SCC(=O)NCC2CCCO2)n1CCc1ccccc1 (stereo not given),1.0%,5.1%,7.4%,-8.6%,1.8%,0.1%
O=C(NC1CCCCC1)C(c1ccc(F)cc1)N(Cc1ccco1)C(=O)Cn1nnc2ccccc21 (stereo not given),u,15.8µM*,-1.3%,18.9%,1.3%,x
Nc1nonc1-c1nc2ccccc2n1Cc1ccc(Cl)cc1,u,15.8µM*,-6.9%,3.0%,-1.8%,1.3%
Nc1nc(CN2CCN(c3ccccn3)CC2)nc(Nc2ccc(Cl)cc2)n1,4.5%,6.5%,-5.2%,31.6µM*,3.8%,-0.5%[57.5 µM]
COC(=O)C1(Cc2ccccc2)C2c3cc(C(=O)N4CCCC4)n(Cc4ccc(OC(F)(F)F)cc4)c3CC2CN1C(=O)c1ccccc1 (stereo not given),u,1.26µM*,x,4.6%,x,-1.9%
Nc1ccccc1C#Cc1ccccc1,-2.9%,-7.2%,x,6.8%,x,2.8%
Clc1ccc2[nH]c3c(NCC4CCCO4)ncnc3c2c1 (stereo not given),16.5%,8.2%,-0.9%,25.1µM*,2.6%,-1.8%[0.369 µM]
CCOC(=O)c1sc(NC(=O)c2c(C)noc2C)c(C(=O)OCC)c1C,1.2%,7.0%,-1.1%,-5.6%,7.0%,0.1%
O=c1n(Cc2ccccc2Cl)c2sc3c(c2c2ncnn12)CCCC3,20µM*,28.2%,8.4%,-4.3%,-2.6%,0.3%
Cc1ccc2nc(-c3cccc(S(=O)(=O)N(C)C)c3)cn2c1,u,25.1µM*,x,-17.3%,0.5%,2.9%[0.369 µM]
Nc1nc(SC/C=C\c2ccccc2)c2[nH]cnc2n1,-4.2%[11.4 µM],-3.0%[11.4 µM],7.2%[9.17 µM],9.6%[11.5 µM],-2.2%[9.22 µM],4.6%[9.22 µM]
CO[C@@H]1/C=C\CC(=O)N[C@@H](C)C(=O)OC[C@@H](OC)[C@H](C)/C=C\CC(=O)OC[C@H]1C,-8.3%[11.4 µM],-1.9%[11.4 µM],x,-1.6%[11.5 µM],x,-0.2%[9.22 µM]
CCC(=O)OCN1C(=O)C=CC1=O,2.8%[11.4 µM],5.2%[11.4 µM],1.1%[9.17 µM],12.2%[11.5 µM],6.7%[9.22 µM],1.3%[9.22 µM]
SMILES,TSHR agonist,HEK293 cAMP ctrl,Ub-GFP proteasome,ERK AVP inh,GFP derepression,HBB splice mod
C=CCOc1ccccc1/C=N/O,u,25.1µM*,-1.4%,u,0.0%,-2.0%
CCOc1ccc2[nH]c(=O)c(CN(Cc3ccco3)Cc3nnnn3Cc3ccccc3)cc2c1,u,31.6µM*,-5.0%,-20.3%,-1.9%,0.5%[57.5 µM]
c1ccc2c(c1)C(=Nc1ccc(N=C3c4ccccc4-c4ccccc43)cc1)c1ccccc1-2,6.1%[11.4 µM],-0.9%[11.4 µM],5.5%[9.17 µM],-8.2%[11.5 µM],5.6%[9.22 µM],2.6%[9.22 µM]
Nc1nonc1-c1noc(N2CCCCC2)n1,u,10µM*,6.9%,-0.7%,-2.0%,1.2%[1.84 µM]
CN(CCCNC(=O)c1cn(C)c2ccc(S(=O)(=O)N(C)C)cc2c1=O)c1ccccc1,-8.7%,1.1%,-0.2%,-14.8%,-1.6%,0.2%
CC1(C)Cc2ccccc2-c2nnc(SCc3ccc(C#N)cc3)n21,u,25.1µM*,2.1%,4.3%,0.0%,-0.3%[57.5 µM]
O=C(NC1CCCCC1)C(c1ccccc1F)N(Cc1ccco1)C(=O)Cn1nnc2ccccc21 (stereo not given),u,20µM*,0.1%,-12.7%,3.9%,-0.3%
O=C(c1cn(-c2ccccc2)nc1-c1ccc(Cl)s1)N1CCOCC1,25.1µM*,-4.4%,-2.6%,-19.7%,2.1%,-0.6%
CCCn1c(-c2ccc(F)cc2)nc2c(NCCCN3CCCCC3C)nc(C)nc21 (stereo not given),u,u,-1.8%,-7.2%,x,0.3%
CCOC(=O)c1cccc(Nc2nc(C)cc(C)n2)c1,6.6%,1.3%,2.7%,-0.6%,5.7%,-1.2%
Cc1ccc(CN(C)C(=O)c2ccccc2Oc2ccccc2)o1,u,31.6µM*,4.7%,-0.2%,23.9%,-0.2%[57.5 µM]
CCCCCCCCCCCCCCCCCCOCC(O)CO (stereo not given),x,x,x,0.2%,x,x
Cn1cccc1-c1nc2ccccc2n1Cc1ccccc1,u,31.6µM*,11.1%,-30.0%,0.0%,-1.4%
O=C(CN(Cc1ccco1)C(=O)CNS(=O)(=O)c1ccc(F)cc1)NCCc1ccccc1,-0.6%,8.3%,-4.4%,-16.1%,1.0%,x
O=C(CN(Cc1ccco1)C(=O)CNS(=O)(=O)c1ccccc1)NCc1ccccc1,20µM*,13.5%,-4.3%,3.6%,-1.2%,-2.1%
CC(C)C1C(C#N)=C(N)Oc2n[nH]c(-c3cccs3)c21 (stereo not given),11.1%,2.5%,-1.3%,15.8µM*,-1.3%,0.1%[57.5 µM]
Cc1c(NC(=O)c2cc(-n3cnnc3)ccc2Cl)cccc1-c1nc2ccccc2o1,x,7.6%,-2.6%,-20.2%,0.0%,0.7%
CCCC/C=C/C(NC(=O)c1ccc(C(=O)OC)cc1)c1ccccc1 (stereo not given),u,25.1µM*,x,34.2%,x,-0.2%
CCOc1ccc(CCNC(=O)Cn2c(-c3nonc3N)nc3ccccc32)cc1OCC,u,u,-10.9%,3.1%,15.1%,1.9%
N#CCCn1c(=O)c(-c2cccc(C#N)c2)nc2cnc(N3CCOCC3)nc21,-1.3%,8.9%,-2.9%,-7.3%,-0.4%[9.22 µM],-0.1%
